Assay results taken from PubChem BioAssay AID651956 (Broad Institute, 2012).
Potency and affinity values are given separately. Results filed as inconclusive are left out. Calls of active or inactive are those of the source.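 The calls were made as follows: active = in every test run, a fitted half-maximal concentration for signal decrease at or below twice the highest tested concentration; inconclusive = runs disagree, flat 30 to 70% decrease, or poor fit; inactive = the rest.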

Assay: activation of miR-122 Renilla sensor silencing – cell-based, Huh7 psiCHECK-miR122, Renilla luciferase, cherry-picked, dose response (AID 651956);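 also: Renilla luciferase from a miR-122 sensor reporter so lower signal means miR-122 activation; 0% = median neutral control wells and -100% = median positive control wells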
Details: Huh7 psiCHECK-miR122 Renilla luciferase reporter, 48 h; series mostly up to 35 µM; activity change, negative = signal decrease: at the top concentration

SMILES | activity change, negative = signal decrease
COC(=O)C[C@H]1CC[C@@H]2[C@@H](COc3ccc(NC(=O)c4ccc(F)c(F)c4)cc3C(=O)N2C)O1 | -37.6% (inactive)
CC(C)C(=O)Nc1ccc2c(c1)C(=O)N(C)[C@@H]1CC[C@H](CC(=O)N[C@H](C)c3ccccc3)O[C@@H]1CO2 | 72.5% (inactive)
COC(=O)C[C@@H]1CC[C@@H]2[C@@H](COc3ccc(NC(=O)Nc4cccc(C#N)c4)cc3C(=O)N2C)O1 | 27.5% (inactive)
Fc1ccccc1-c1nc(-c2ccncc2)no1 | 44.4% (inactive)
CC(=O)N1[C@@H](CO)[C@@H](c2ccccc2)[C@@H]1CNC(=O)CN1CCOCC1 | -4.92% (inactive)
Cc1cc2n(n1)C(c1cn(-c3ccccc3)nc1C)Nc1c(C)cccc1-2 (stereo not given) | 51.5% (inactive)
CC(C)C(=O)Nc1ccc2c(c1)C(=O)N(C)[C@@H]1CC[C@@H](CC(=O)N[C@H](C)c3ccccc3)O[C@@H]1CO2 | -36.3% (inactive)
C/C=C/c1ccc([C@H]2[C@@H](CO)N[C@@H]2CN(C(=O)c2ccccc2F)C(C)C)cc1 | 179% (inactive)
COc1ccc(-c2oc3ncnc(NCCCN4CCOCC4)c3c2-c2ccc(OC)cc2)cc1 | -8.77% (inactive)
COCC(=O)N(C)C[C@H]1Oc2cc(-c3ccccc3F)ccc2S(=O)(=O)N([C@@H](C)CO)C[C@@H]1C | -55.7% (inactive)
CCCC(=O)Nc1ccc2c(c1)C(=O)N(C)[C@@H]1CC[C@H](CC(=O)NCc3cccc(F)c3)O[C@H]1CO2 | 63.9% (inactive)
CN1C(=O)c2cc(NC(=O)c3cccc(F)c3)ccc2OC[C@H]2O[C@H](CC(=O)N3CCc4ccccc4C3)CC[C@H]21 | -41.6% (inactive)
CNC(=O)C[C@H]1CC[C@@H]2[C@H](COc3ccc(NC(=O)c4ccccc4OC)cc3C(=O)N2C)O1 | 106% (inactive)
Cc1cc(C(=O)Nc2ccc3c(c2)C(=O)N(C)[C@H]2CC[C@H](CC(=O)N[C@H](C)c4ccccc4)O[C@H]2CO3)no1 | 77.8% (inactive)
CO[C@@H]1CN(C)C(=O)c2ccc(NC(=O)c3nc4ccccc4s3)cc2OC[C@H](C)N(Cc2cccnc2)C[C@H]1C | -9.21% (inactive)
CCC(=O)NC[C@H]1[C@H](c2ccc(C3=CCCC3)cc2)[C@H](CO)N1C(C)=O | -24.8% (inactive)
CCNC(=O)C[C@H]1CC[C@H]2[C@@H](COc3ccc(NS(C)(=O)=O)cc3C(=O)N2C)O1 | -11.3% (inactive)
CN(C)C(=O)C[C@@H]1CC[C@@H]2[C@@H](COc3ccc(NC(=O)C4CC4)cc3C(=O)N2C)O1 | -4.71% (inactive)
C/C=C/c1ccc([C@H]2[C@@H](CO)N(C(C)=O)[C@@H]2CN(C(=O)COC)C(C)C)cc1 | 132% (inactive)
COc1cc(-c2nnc(-c3ccco3)o2)ccc1OCc1ccccc1 | -42.4% (inactive)
CCn1nnnc1SCC(=O)Nc1nnc(C(C)C)s1 | 82.1% (inactive)
CN1C(=O)c2cc(NC(=O)c3cccs3)ccc2OC[C@H]2O[C@@H](CC(=O)N3CCCCC3)CC[C@H]21 | -31.5% (inactive)
Cc1cc(C(=O)Nc2cccc(O)c2)co1 | -6.99% (inactive)
CN1C(=O)c2cc(NC(=O)Cc3ccccc3)ccc2OC[C@H]2O[C@@H](CC(=O)NCc3ccc(Cl)cc3)CC[C@@H]21 | 119% (inactive)
CCCC(=O)Nc1ccc2c(c1)C(=O)N(C)[C@H]1CC[C@H](CC(=O)NCCN3CCCCC3)O[C@@H]1CO2 | -37.7% (inactive)
